# Test results: the supplement of paper PMC6555819
# Legend:
# Experiment in all cases: PBM binding z-score (relative to random genomic background probes); higher = stronger binding; sequences stand for … in GC…GCGATTGACAGCGTAGAATGAAGG
# [1] = test system: FXR:RXRa (NR concentration 270 nM, RXRa partner concentration 90 nM)
# Summary of the method: (§1)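 Ligand-free nuclear receptor dimers were bound for 1 h to custom Agilent 4×180K protein-binding microarrays. Detection used antibodies against each partner (one per run). Binding z-scores rest on regression-normalized fluorescence, with random background probes as the reference.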
# [2] = test system: LXRa:RXRa (NR concentration 270 nM, RXRa partner concentration 90 nM)
# Summary of the method: as §1
# [3] = test system: LXRa homodimer (NR concentration 270 nM)
# Summary of the method: as §1
# [4] = test system: LXRb:RXRa (NR concentration 270 nM, RXRa partner concentration 90 nM)
# Summary of the method: as §1
# [5] = test system: LXRb homodimer (NR concentration 270 nM)
# Summary of the method: as §1
# [6] = test system: PPARa:RXRa (NR concentration 270 nM, RXRa partner concentration 90 nM)
# Summary of the method: as §1
# [7] = test system: PPARg:RXRa (NR concentration 180 nM, RXRa partner concentration 90 nM)
# Summary of the method: as §1
# [8] = test system: PPARg:RXRa 270nM:90nM, anti-RXR (NR concentration 270 nM, RXRa partner concentration 90 nM)
# Summary of the method: as §1
# [9] = test system: PPARg:RXRa 30nM:10nM, anti-RXR (NR concentration 30 nM, RXRa partner concentration 10 nM)
# Summary of the method: as §1
# [10] = test system: PPARg:RXRa 90nM:30nM, anti-RXR (NR concentration 90 nM, RXRa partner concentration 30 nM)
# Summary of the method: as §1
# [11] = test system: PPARg:RXRa DBDmut IVT, anti-RXR (DBD mutation: RXRa K156A/R161A, NR concentration 270 nM, RXRa partner concentration 90 nM)
# Summary of the method: as §1
# [12] = test system: PPARg:RXRa IVT, anti-PPARg (NR concentration 270 nM, RXRa partner concentration 90 nM)
# Summary of the method: as §1
# [13] = test system: PPARg DBDmut:RXRa IVT, anti-PPARg (DBD mutation: PPARg1 K132A/R137A, NR concentration 270 nM, RXRa partner concentration 90 nM)
# Summary of the method: as §1
# [14] = test system: PPARg DBDmut IVT, anti-PPARg (DBD mutation: PPARg1 K132A/R137A, NR concentration 270 nM)
# Summary of the method: as §1
# [15] = test system: PPARg homodimer (NR concentration 180 nM)
# Summary of the method: as §1
# [16] = test system: PXR:RXRa (NR concentration 270 nM, RXRa partner concentration 90 nM)
# Summary of the method: as §1
# [17] = test system: PXR homodimer (NR concentration 270 nM)
# Summary of the method: as §1
# [18] = test system: RARa:RXR (NR concentration 270 nM, RXRa partner concentration 90 nM)
# Summary of the method: as §1
# [19] = test system: RARa homodimer (NR concentration 270 nM)
# Summary of the method: as §1
# [20] = test system: RARb:RXRa (NR concentration 270 nM, RXRa partner concentration 90 nM)
# Summary of the method: as §1
Sequence,PBM binding z-score [1],PBM binding z-score [2],PBM binding z-score [3],PBM binding z-score [4],PBM binding z-score [5],PBM binding z-score [6],PBM binding z-score [7],PBM binding z-score [8],PBM binding z-score [9],PBM binding z-score [10],PBM binding z-score [11],PBM binding z-score [12],PBM binding z-score [13],PBM binding z-score [14],PBM binding z-score [15],PBM binding z-score [16],PBM binding z-score [17],PBM binding z-score [18],PBM binding z-score [19],PBM binding z-score [20]
ACTAGCTGGCCAAGGGTCACTCAAGATTAGTCCG,2.23,2.82,0.129,2.53,-0.388,3.71,4.25,5.31,3.16,5.05,-0.256,1.86,-0.605,-0.878,1.67,2.92,-0.559,3.54,-0.213,3.34
CCTAGTTGGTCAGGCGGTCACACACCGGATATGA,0.554,0.309,0.525,0.155,0.122,0.32,0.706,0.973,-0.186,0.129,0.37,0.945,-0.344,-0.024,0.926,0.0317,0.384,-0.0122,0.796,1.75
GCTTGTAGATCAAGGTTAATAAAGACTAAGCTAA,-0.0696,2.14,-0.45,0.661,-0.608,1,1.29,2.36,0.581,1.78,1.14,0.996,-0.734,0.456,-0.133,0.16,0.327,0.282,0.0284,0.519
GCTCGGAGGATAAGGTCAGAGCTTTGTCCGTAGA,2.22,1.66,-0.483,1.26,-1.34,2.62,0.136,1.3,-0.139,0.94,-0.248,0.29,-0.531,-1.51,0.565,1.86,-0.244,2.62,-0.904,3.29
CGTCCAAGGTCATAGGAGGTCGGTGAAGACAGAT,7.17,6.22,1.31,4.11,0.234,5.36,4.31,4.86,1.6,3.35,2.55,3.51,-0.173,0.224,2.9,6.03,1.77,4.4,0.95,4.89
ATCTCTAGGTAACCAAGTTCAGAGAATGCCGAAC,0.204,0.722,0.915,0.628,0.739,1.2,0.721,0.986,-0.0566,0.52,3.4,2.88,1.18,0.83,0.879,2.15,1.71,0.548,0.605,1.22
CAAACTAGGTCCAGGTCAAAGTCGGTTTGTGCCA,2.21,2.36,1.47,1.98,0.0545,3.29,2.6,3.28,0.928,2.59,3.43,3.67,0.261,-0.192,1.29,2.57,0.685,2.22,0.417,2.9
TCGACTAGGTTAGGGGCATTCAGAATGGCGTCGA,0.141,0.372,-0.304,0.803,-0.322,1.38,1.35,2.49,1.74,2.17,2.47,1.86,0.0313,-0.271,0.688,0.539,-0.0457,0.602,-0.239,1.26
ACAGACAGGAGAGTGAAGGTAACTCAGCTGGACG,0.399,-0.127,-0.128,0.0952,0.885,0.0627,0.928,0.616,0.213,0.343,-0.0669,0.0769,0.725,0.294,0.433,0.0985,0.114,0.228,0.297,0.198
GCTGCTAGGTCAGGTTGGTCAGATAACGGGTACG,1.44,0.895,-0.305,0.708,0.0296,1.5,1.03,1.12,-0.213,0.38,2.83,2.3,-0.406,-0.502,0.742,0.425,-0.0616,0.792,0.212,3.22
TCATATAGGTCAATGCTAGGTGAAAGTCCGATCT,5.19,4.7,1.51,3.52,1.02,5,5.86,6.06,4.7,5.89,6.69,6.83,1.25,2.16,2.7,2.78,0.347,3.7,1.3,4.21
GCTAGTTGGTCAGTAAAAGGTCACGCACCGGTCG,4.11,4.91,4.69,4.3,0.681,4.73,3.18,5.04,2.52,4.78,1.6,2.94,1.14,0.145,5.9,5.48,1.28,6.73,4.45,4.47
GCAGAGAGGTGAAACGCAGGTAACTCAGGGTGGC,0.782,1.12,-0.671,0.662,-1.3,2.86,1.21,1.02,-0.323,-0.000796,2.17,1.97,-0.463,-1.39,-0.0516,0.34,-0.544,1.48,-0.435,1.88
GTACCAAGGTGAATAGGTCCTTGATGAGTAGGCG,0.104,0.0189,-0.541,-0.255,-0.745,1.27,0.918,0.908,0.0599,0.237,1.68,1.9,-0.22,-0.0495,0.461,-0.118,-0.138,0.337,0.144,1.23
